Results on 38 compounds are retold here after PubChem BioAssay (Tox21).

Inconclusive results are not listed. Calls of active or inactive are those of the source. Calls come from the whole dose curve; as a rule, active = well fitted curve in the direction sought with a large enough effect in the repeat runs; inconclusive = weak or mixed curves; inactive = no such curve, though single readings can be large; an effect the other way counts as inactive or inconclusive.
% is set by controls: 0 for no effect and ±100 for the full control effect.

One test is described as follows: qHTS RealTime-Glo MT Cell Viability Assay in HEK293 cells - 0 hour (AID 1224880). Note: top concentration of the series differs between compounds; nearly all actives have a fitted effect of over 45% in size. The settings on record: RealTime-Glo luminescence; series mostly up to 76.8 µM; activity change, negative = cytotoxicity: at the top concentration. A digest of the protocol: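 Luminescence readout at each listed time point; HEK293, 600 cells/well, RealTime-Glo MT reagent added with cells; compounds pinned (23 nL in DMSO) after 5 h at 37 C; continuous culture at 37 C.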
A general note: In qHTS, concentration-response curves come from the screen itself.
Turning to `CCOc1ncc(F)c(=O)[nH]1`, the “activity change, negative = cytotoxicity” value is 2.62% [at 35.3 µM] (inactive).

Turning to `CC(O)Cn1cnc2c1c(=O)n(C)c(=O)n2C` (stereo unspecified), the “activity change, negative = cytotoxicity” value is 0.295% [at 35.3 µM] (inactive).

`CCCCCCCC/C=C/C(=O)O`: the “activity change, negative = cytotoxicity” value was 4.8% [at 35.3 µM] (inactive).

As to `CCN(CC)CCOc1ccccc1C(=O)CCc1ccccc1`, the “activity change, negative = cytotoxicity” value was 2.34% [at 35.3 µM] (inactive).

In the case of `Nc1ccn([C@H]2CS[C@@H](CO)O2)c(=O)n1`, the “activity change, negative = cytotoxicity” value is -3.1% (inactive).

With `O=C(O)CCCc1c[nH]c2ccccc12`, the “activity change, negative = cytotoxicity” value was -8.16% (inactive).

For `CNc1c2c(nn1C)CCCC2`, the “activity change, negative = cytotoxicity” value is -12% [at 35.3 µM] (inactive).

`CCNc1nc(N)nc(Cl)n1`: the “activity change, negative = cytotoxicity” value is 19.2% (inactive).

Take `CCCOC(=O)c1c(Cl)c(Cl)c(Cl)c(Cl)c1C(=O)OCCC`: the “activity change, negative = cytotoxicity” value was 0.189% (inactive).

For `CN=C(N)NC(=O)Nc1c(C)cccc1C`, the “activity change, negative = cytotoxicity” value was 19.4% [at 35.3 µM] (inactive).

For the compound `O=S(=O)(O)CO`, the “activity change, negative = cytotoxicity” value is 3.86% (inactive).

Turning to `CC(=O)OC(C)C[N+](C)(C)C` (stereo unspecified), the “activity change, negative = cytotoxicity” value is -5.54% [at 35.3 µM] (inactive).

Take `CCC(CO)(CO)CO`: the “activity change, negative = cytotoxicity” value is -0.898% (inactive).

Regarding `CSSc1ccoc1C`, the “activity change, negative = cytotoxicity” value is -9.06% (inactive).

As to `O=CNNC=O`, the “activity change, negative = cytotoxicity” value was 0.799% (inactive).

Regarding `CC(C)N=C=NC(C)C`, the “activity change, negative = cytotoxicity” value was -1.66% (inactive).

With `CC(=O)N[C@@H](Cc1ccc(O)cc1)C(=O)O`, the “activity change, negative = cytotoxicity” value is -0.367% [at 35.3 µM] (inactive).

Consider `CC(=O)Oc1cccc(O)c1`, for which the “activity change, negative = cytotoxicity” value was -3.87% [at 35.3 µM] (inactive).

Consider `CC(C)(C(=O)c1cccnc1)c1cccnc1`, for which the “activity change, negative = cytotoxicity” value is 6.67% [at 35.3 µM] (inactive).

Turning to `C=CC(=O)NC(C)C`, the “activity change, negative = cytotoxicity” value is 2.01% (inactive).

As to `COc1cc(OC)c2ccc(=O)oc2c1`, the “activity change, negative = cytotoxicity” value was -2.87% (inactive).

For the compound `CC(C)C1CCC(C(=O)N[C@H](Cc2ccccc2)C(=O)O)CC1` (stereo partly specified), the “activity change, negative = cytotoxicity” value is -1.63% [at 35.3 µM] (inactive).

For the compound `CC(C)(O)CCc1ccccc1`, the “activity change, negative = cytotoxicity” value was -1.69% (inactive).

For `Nc1nc(-c2ccc([N+](=O)[O-])cc2)cs1`, the “activity change, negative = cytotoxicity” value is -0.652% (inactive).

Regarding `Cc1cc(CCC(=O)OCCOCCOCCOC(=O)CCc2cc(C)c(O)c(C(C)(C)C)c2)cc(C(C)(C)C)c1O`, the “activity change, negative = cytotoxicity” value is 7.7% (inactive).

On to `O=C(O)CCS`, for which the “activity change, negative = cytotoxicity” value was 11.1% (inactive).

As to `COc1ccc2nc(S(=O)Cc3ncc(C)c(OC)c3C)[nH]c2c1` (stereo unspecified), the “activity change, negative = cytotoxicity” value was 9.87% [at 35.3 µM] (inactive).

`C[C@H](CS)C(=O)N1CCC[C@H]1C(=O)O`: the “activity change, negative = cytotoxicity” value is 2.31% [at 35.3 µM] (inactive).

Take `Cc1ccc(Cl)cc1N`: the “activity change, negative = cytotoxicity” value is 8.93% (inactive).

As for `CN1C(CSCC(F)(F)F)Nc2cc(Cl)c(S(N)(=O)=O)cc2S1(=O)=O` (stereo unspecified), the “activity change, negative = cytotoxicity” value was 3.54% [at 35.3 µM] (inactive).

For the compound `Cc1cc([N+](=O)[O-])ccc1N`, the “activity change, negative = cytotoxicity” value was -3.16% (inactive).

As to `CC[C@H]1OC(=O)[C@H](C)[C@@H](O[C@H]2C[C@@](C)(OC)[C@@H](O)[C@H](C)O2)[C@H](C)[C@@H](O[C@@H]2O[C@H](C)C[C@H](N(C)C)[C@H]2O)[C@](C)(O)C[C@@H](C)CN(C)[C@H](C)[C@@H](O)[C@]1(C)O`, the “activity change, negative = cytotoxicity” value was -4.69% [at 35.3 µM] (inactive).

As to `CCCCCCCCCCCCCOC(=O)CCSCCC(=O)OCCCCCCCCCCCCC`, the activity change, negative = cytotoxicity is -5.28% [at 15.8 µM] (inactive).

With `CC(=O)NNC(C)=O`, the “activity change, negative = cytotoxicity” value was -3.64% (inactive).

Turning to `CC[C@H]1OC(=O)[C@H](C)[C@@H](O[C@H]2C[C@@](C)(OC)[C@@H](O)[C@H](C)O2)[C@H](C)[C@@H](O[C@@H]2O[C@H](C)C[C@H](N(C)C)[C@H]2O)[C@](C)(O)C[C@@H](C)/C(=N\OCOCCOC)[C@H](C)[C@@H](O)[C@]1(C)O`, the “activity change, negative = cytotoxicity” value was -2.32% [at 35.3 µM] (inactive).

Regarding `CNC1CCCN(c2c(F)cc3c(=O)c(C(=O)O)cn(C4CC4)c3c2OC)C1` (stereo unspecified), the “activity change, negative = cytotoxicity” value is -2.97% [at 35.3 µM] (inactive).

In the case of `Cc1ccc(NC(=O)N(C)C)cc1NC(=O)N(C)C`, the “activity change, negative = cytotoxicity” value is -1.3% (inactive).

In the case of `CC[C@@H](CO)NCCN[C@@H](CC)CO`, the “activity change, negative = cytotoxicity” value is 4.13% [at 35.3 µM] (inactive).

Another test is described as follows: A CellTox Green Cytotoxicity Assay to monitor cytotoxicity in HEK293 cells - 32 hour (AID 1224881). Note: nearly all actives have a fitted effect of over 40% in size. The settings on record: CellTox Green fluorescence; series mostly up to 76.8 µM; cytotoxicity increase: at the top concentration. A digest of the protocol: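 Read-out: fluorescence of a cell-impermeant cyanine dye staining DNA of dead cells, proportional to cytotoxicity. HEK293, 600 cells/well with reagent, compound (23 nL DMSO) added after 5 h; reads at 0, 8, 16, 24, 32, 40 h.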
`CCOc1ncc(F)c(=O)[nH]1`: the “cytotoxicity increase” value is 2.23% [at 35.3 µM] (inactive).

Take `CC(O)Cn1cnc2c1c(=O)n(C)c(=O)n2C` (stereo unspecified): the “cytotoxicity increase” value is 7.32% [at 35.3 µM] (inactive).

For the compound `CCCCCCCC/C=C/C(=O)O`, the “cytotoxicity increase” value was 8.69% [at 35.3 µM] (inactive).

Take `CCN(CC)CCOc1ccccc1C(=O)CCc1ccccc1`: the “cytotoxicity increase” value is 14.1% [at 35.3 µM] (inactive).

Regarding `Nc1ccn([C@H]2CS[C@@H](CO)O2)c(=O)n1`, the “cytotoxicity increase” value was -0.53% (inactive).

With `O=C(O)CCCc1c[nH]c2ccccc12`, the “cytotoxicity increase” value is 1.67% (inactive).

Consider `CNc1c2c(nn1C)CCCC2`, for which the “cytotoxicity increase” value was -2.85% [at 35.3 µM] (inactive).

For `CCNc1nc(N)nc(Cl)n1`, the “cytotoxicity increase” value was -8.18% (inactive).

For the compound `CCCOC(=O)c1c(Cl)c(Cl)c(Cl)c(Cl)c1C(=O)OCCC`, the “cytotoxicity increase” value is 5.68% (inactive).

`CN=C(N)NC(=O)Nc1c(C)cccc1C`: the “cytotoxicity increase” value is -0.799% [at 35.3 µM] (inactive).

In the case of `O=S(=O)(O)CO`, the “cytotoxicity increase” value was -10% (inactive).

Turning to `CC(=O)OC(C)C[N+](C)(C)C` (stereo unspecified), the “cytotoxicity increase” value is 6.68% [at 35.3 µM] (inactive).

Consider `CCC(CO)(CO)CO`, for which the “cytotoxicity increase” value is 0.0235% (inactive).

In the case of `CSSc1ccoc1C`, the “cytotoxicity increase” value was -11.9% (inactive).

`O=CNNC=O`: the “cytotoxicity increase” value was -1.38% (inactive).

Take `CC(C)N=C=NC(C)C`: the “cytotoxicity increase” value is -24.4% (inactive).

`CC(=O)N[C@@H](Cc1ccc(O)cc1)C(=O)O`: the “cytotoxicity increase” value is -5.68% [at 35.3 µM] (inactive).

Consider `CC(=O)Oc1cccc(O)c1`, for which the “cytotoxicity increase” value is 6.83% [at 35.3 µM] (inactive).

Regarding `CC(C)(C(=O)c1cccnc1)c1cccnc1`, the “cytotoxicity increase” value was -2.75% [at 35.3 µM] (inactive).

As to `C=CC(=O)NC(C)C`, the “cytotoxicity increase” value is -1.41% (inactive).

`COc1cc(OC)c2ccc(=O)oc2c1`: the “cytotoxicity increase” value was -7.45% (inactive).

Turning to `CC(C)C1CCC(C(=O)N[C@H](Cc2ccccc2)C(=O)O)CC1` (stereo partly specified), the “cytotoxicity increase” value is 10% [at 35.3 µM] (inactive).

Turning to `CC(C)(O)CCc1ccccc1`, the “cytotoxicity increase” value is 15% (inactive).

As to `Nc1nc(-c2ccc([N+](=O)[O-])cc2)cs1`, the “cytotoxicity increase” value was -9.27% (inactive).

`Cc1cc(CCC(=O)OCCOCCOCCOC(=O)CCc2cc(C)c(O)c(C(C)(C)C)c2)cc(C(C)(C)C)c1O`: the “cytotoxicity increase” value is -7.95% (inactive).

As for `O=C(O)CCS`, the “cytotoxicity increase” value was -7.67% (inactive).

For `COc1ccc2nc(S(=O)Cc3ncc(C)c(OC)c3C)[nH]c2c1` (stereo unspecified), the “cytotoxicity increase” value is 2.62% (inactive).

Consider `C[C@H](CS)C(=O)N1CCC[C@H]1C(=O)O`, for which the “cytotoxicity increase” value is 7.23% [at 35.3 µM] (inactive).

On to `Cc1ccc(Cl)cc1N`, for which the “cytotoxicity increase” value is -3.01% (inactive).

`CN1C(CSCC(F)(F)F)Nc2cc(Cl)c(S(N)(=O)=O)cc2S1(=O)=O` (stereo unspecified): the “cytotoxicity increase” value was -17.4% [at 35.3 µM] (inactive).

`Cc1cc([N+](=O)[O-])ccc1N`: the “cytotoxicity increase” value is -11.2% (inactive).

Consider `CC[C@H]1OC(=O)[C@H](C)[C@@H](O[C@H]2C[C@@](C)(OC)[C@@H](O)[C@H](C)O2)[C@H](C)[C@@H](O[C@@H]2O[C@H](C)C[C@H](N(C)C)[C@H]2O)[C@](C)(O)C[C@@H](C)CN(C)[C@H](C)[C@@H](O)[C@]1(C)O`, for which the “cytotoxicity increase” value is -6.03% [at 35.3 µM] (inactive).

Regarding `CCCCCCCCCCCCCOC(=O)CCSCCC(=O)OCCCCCCCCCCCCC`, the cytotoxicity increase was 13.9% [at 15.8 µM] (inactive).

Regarding `CC(=O)NNC(C)=O`, the “cytotoxicity increase” value is -16.5% (inactive).

Take `CC[C@H]1OC(=O)[C@H](C)[C@@H](O[C@H]2C[C@@](C)(OC)[C@@H](O)[C@H](C)O2)[C@H](C)[C@@H](O[C@@H]2O[C@H](C)C[C@H](N(C)C)[C@H]2O)[C@](C)(O)C[C@@H](C)/C(=N\OCOCCOC)[C@H](C)[C@@H](O)[C@]1(C)O`: the “cytotoxicity increase” value was -2.7% [at 35.3 µM] (inactive).

On to `CNC1CCCN(c2c(F)cc3c(=O)c(C(=O)O)cn(C4CC4)c3c2OC)C1` (stereo unspecified), for which the “cytotoxicity increase” value is -13.4% [at 35.3 µM] (inactive).

In the case of `Cc1ccc(NC(=O)N(C)C)cc1NC(=O)N(C)C`, the “cytotoxicity increase” value was 2.5% (inactive).

Take `CC[C@@H](CO)NCCN[C@@H](CC)CO`: the “cytotoxicity increase” value was -5.24% [at 35.3 µM] (inactive).
